# Screening results as filed in PubChem BioAssay.
# aDG glyco up – increases alpha dystroglycan glycosylation | Pro5-aDG cells, alpha-DG glycosylation AlphaScreen (IIH6); 0% Pro5, 100% B10-LARGE cell signal | activation, % at 10 µM | 360,000 compounds, 0.22% hits | AID 624168;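 active means activation of at least 8% versus controls, or a plate z-score of at least 8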;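 further: Pro5 are CHO cells carrying HIG-tagged alpha-DG that lacks glycosylation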
# GRIN3A LBD mod – modulates the human NR3A ligand-binding domain; 340,000 compounds, 2.5% hits; Tm shift relative to glycine control, % at 25 µM; NR3A LBD differential scanning fluorimetry, Tm shift; 0% = protein alone, 100% = glycine-bound protein;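 active means melting temperature shift of at least 10% of the positive control shift, at one fixed dose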
# FAS TE block – blocks the thioesterase domain of human fatty acid synthase | recombinant FAS-TE, OMFH fluorogenic substrate, fluorescence endpoint | inhibition, % at 15 µM | 360,000 compounds, 0.67% hits;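 active means compounds whose normalised, plate-corrected inhibition of enzyme fluorescence in the single-dose primary screen is 50% or more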;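 further: 0% = DMSO with enzyme and 100% = substrate without enzyme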
# Target sequence (P49327 whole entry, looked up, the tested form may be a part): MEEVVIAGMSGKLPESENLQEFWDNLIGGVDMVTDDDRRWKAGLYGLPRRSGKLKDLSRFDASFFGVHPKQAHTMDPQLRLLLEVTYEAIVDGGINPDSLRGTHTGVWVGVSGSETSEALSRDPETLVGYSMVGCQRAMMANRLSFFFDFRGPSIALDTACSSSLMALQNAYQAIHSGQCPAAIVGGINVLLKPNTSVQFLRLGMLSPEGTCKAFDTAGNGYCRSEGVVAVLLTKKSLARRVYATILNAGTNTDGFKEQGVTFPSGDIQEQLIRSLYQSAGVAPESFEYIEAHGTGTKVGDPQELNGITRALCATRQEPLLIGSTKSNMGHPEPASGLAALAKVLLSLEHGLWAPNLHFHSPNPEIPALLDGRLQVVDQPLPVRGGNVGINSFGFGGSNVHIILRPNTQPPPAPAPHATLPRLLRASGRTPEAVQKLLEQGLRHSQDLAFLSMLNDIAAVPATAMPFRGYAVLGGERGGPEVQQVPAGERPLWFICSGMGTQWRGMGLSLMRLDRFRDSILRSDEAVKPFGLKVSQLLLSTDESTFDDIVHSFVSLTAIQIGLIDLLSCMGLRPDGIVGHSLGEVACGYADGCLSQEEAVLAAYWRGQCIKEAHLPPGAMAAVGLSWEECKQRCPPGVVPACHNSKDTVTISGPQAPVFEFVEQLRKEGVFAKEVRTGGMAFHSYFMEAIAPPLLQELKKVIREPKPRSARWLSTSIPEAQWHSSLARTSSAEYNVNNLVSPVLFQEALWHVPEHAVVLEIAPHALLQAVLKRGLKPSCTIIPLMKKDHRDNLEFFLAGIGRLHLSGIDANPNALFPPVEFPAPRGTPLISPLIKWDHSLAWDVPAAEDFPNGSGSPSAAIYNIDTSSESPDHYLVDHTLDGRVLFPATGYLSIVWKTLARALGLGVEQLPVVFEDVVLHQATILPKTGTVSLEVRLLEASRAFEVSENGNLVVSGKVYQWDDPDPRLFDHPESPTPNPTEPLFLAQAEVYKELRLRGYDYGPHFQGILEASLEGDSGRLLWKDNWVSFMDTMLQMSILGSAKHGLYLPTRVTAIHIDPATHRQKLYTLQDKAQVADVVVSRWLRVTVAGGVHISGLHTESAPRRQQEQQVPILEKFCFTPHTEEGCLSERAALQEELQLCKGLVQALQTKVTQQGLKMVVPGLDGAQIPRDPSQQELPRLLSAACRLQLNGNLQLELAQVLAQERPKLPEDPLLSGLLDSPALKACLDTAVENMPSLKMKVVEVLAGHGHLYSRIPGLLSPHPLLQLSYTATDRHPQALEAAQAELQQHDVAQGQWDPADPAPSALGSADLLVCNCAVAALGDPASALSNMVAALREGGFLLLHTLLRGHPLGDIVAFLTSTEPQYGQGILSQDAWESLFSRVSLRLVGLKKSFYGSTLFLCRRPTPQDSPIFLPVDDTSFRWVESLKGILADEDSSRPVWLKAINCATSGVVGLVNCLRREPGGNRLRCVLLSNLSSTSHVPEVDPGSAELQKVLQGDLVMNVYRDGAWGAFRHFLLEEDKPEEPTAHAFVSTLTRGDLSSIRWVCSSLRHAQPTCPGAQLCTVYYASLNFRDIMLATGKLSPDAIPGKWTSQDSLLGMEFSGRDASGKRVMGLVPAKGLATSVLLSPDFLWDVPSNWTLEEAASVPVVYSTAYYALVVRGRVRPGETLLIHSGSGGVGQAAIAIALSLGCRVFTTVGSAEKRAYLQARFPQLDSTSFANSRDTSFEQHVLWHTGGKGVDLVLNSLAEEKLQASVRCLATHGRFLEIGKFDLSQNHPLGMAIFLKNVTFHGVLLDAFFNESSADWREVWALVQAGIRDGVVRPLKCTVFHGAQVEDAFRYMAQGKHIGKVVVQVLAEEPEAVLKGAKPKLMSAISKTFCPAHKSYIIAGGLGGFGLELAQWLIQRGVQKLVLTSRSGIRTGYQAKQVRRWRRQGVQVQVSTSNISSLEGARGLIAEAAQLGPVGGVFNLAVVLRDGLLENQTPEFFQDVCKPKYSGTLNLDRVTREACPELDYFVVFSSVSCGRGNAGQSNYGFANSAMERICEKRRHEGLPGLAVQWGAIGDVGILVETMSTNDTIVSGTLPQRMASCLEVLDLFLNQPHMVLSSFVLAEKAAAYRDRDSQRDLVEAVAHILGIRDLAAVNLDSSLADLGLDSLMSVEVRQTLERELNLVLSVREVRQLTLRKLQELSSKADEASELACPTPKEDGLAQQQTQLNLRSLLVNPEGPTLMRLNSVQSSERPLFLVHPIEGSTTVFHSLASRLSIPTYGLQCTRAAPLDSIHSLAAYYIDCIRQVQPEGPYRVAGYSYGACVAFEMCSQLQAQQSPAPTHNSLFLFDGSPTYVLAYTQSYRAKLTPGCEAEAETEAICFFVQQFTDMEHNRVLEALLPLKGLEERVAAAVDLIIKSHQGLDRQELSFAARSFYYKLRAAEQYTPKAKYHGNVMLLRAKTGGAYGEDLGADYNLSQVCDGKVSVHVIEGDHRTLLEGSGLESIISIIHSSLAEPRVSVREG
# ADAM17 inh – inhibitors of human ADAM17; P78536; recombinant ADAM17, EDANS/DABCYL FRET peptide cleavage; 370,000 compounds, 0.83% hits; inhibition, % at 6.95 µM;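 active means inhibition above the mean of compounds lying between control limits plus 3 SD, set per campaign, cut at about 8.5% in these data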;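 further: 0% = DMSO-only wells as the low control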
# ADAM10 inh – inhibits human ADAM10; O14672; recombinant ADAM10, EDANS/DABCYL FRET peptide cleavage, 3 h; inhibition, % at 7 µM; 370,000 compounds, 0.62% hits;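 active means inhibition above a per-campaign cutoff equal to the mean of compounds falling between control-based bounds plus 3 SD, cut at about 20% in these data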;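 further: 0% = DMSO wells while the 100% control is not disclosed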
# ADAM10 counter – inhibits human ADAM10 in ADAM17 exosite counter-screen. shares compounds with ADAM17 inh. recombinant ADAM10, EDANS/DABCYL FRET peptide cleavage, 3 h. inhibition, % at 6.95 µM. 2,900 compounds, 47% hits;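 active means mean inhibition over the triplicate runs exceeds the activity threshold set in the earlier primary screen, cut at about 20% in these data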;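 further: 0% = DMSO wells and 100% = marimastat wells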
# ADAM17 confirm – human ADAM17 inhibition, confirmation; shares compounds with ADAM17 inh; recombinant ADAM17, EDANS/DABCYL QFRET peptide cleavage; inhibition, % at 6.95 µM; 2,900 compounds, 65% hits; AID 743257;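 active means mean inhibition across replicates above the hit cutoff set in the primary screen, cut at about 8.5% in these data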;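 further: 0% = DMSO wells and 100% = marimastat wells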
# Starred values were filed as active, the others as inactive; . = not tested or not shown. Only some compounds are listed: those with a hit (about 4% of all), similar ones and a draw of the others.
SMILES,aDG glyco up,GRIN3A LBD mod,FAS TE block,ADAM17 inh,ADAM10 inh,ADAM10 counter,ADAM17 confirm
Cc1ccc(S(=O)(=O)Nc2nc(CN3CCOCC3)nc3sc(C(=O)O)c(C)c23)cc1,-0.1,.,-4.2,-11.4,-41.6,.,.
Cc1ncc(CO)c(/C=N/NC(=S)Nc2ccc(C(C)C)cc2)c1O,0.0,-4.9,-4.5,-112.0,-308.0,.,.
O=C1NC(c2ccccc2Br)=N/C1=C\c1ccco1,0.0,-1.4,-4.3,-3.9,-6.7,.,.
CCN(CC)C(=O)N1CCC(NC(=O)Cc2ccccc2)CC1,0.2,-2.9,-9.0,9.4*,3.0,-6.1,0.9
O=C(COc1ccccc1Br)N1CCN(C(=O)c2cccs2)CC1,0.2,-0.3,-5.9,8.8*,7.4,12.7,9.3*
COc1ccc(OC)c2c(=O)cc(C(=O)O)[nH]c12,-0.1,0.9,-7.8,-7.4,-6.8,.,.
Cc1nc(NS(=O)(=O)c2ccc(Br)cc2)c2c3c(sc2n1)CCC3,0.5,-0.5,6.0,-5.4,-13.0,.,.
Cc1cccc(C(=O)N(CCc2ccccc2)Cc2ccccc2)c1[N+](=O)[O-],1.3,-1.8,25.5,8.8*,14.0,27.9*,13.0*
CC(=O)C1=C(O)C(=O)N(c2ccc(Br)cc2)C1c1cccc([N+](=O)[O-])c1 (stereo not given),-0.1,2.5,-1.8,0.8,4.1,.,.
Cc1noc(NS(=O)(=O)c2ccc(NC(=O)c3nn(-c4ccccc4)ccc3=O)cc2)c1C,-0.1,2.6,-2.1,-0.7,4.8,.,.
COc1ccc(-c2n[nH]c(=S)n2-c2ccc(Br)cc2)cc1OC,0.1,-2.2,4.3,10.5*,1.6,2.1,36.8*
C=CCCC(=O)N1CCCC(Cc2cccc(Cl)c2)(C(=O)OCC)C1 (stereo not given),0.3,-1.5,4.8,9.1*,9.7,-6.0,0.2
CCOCCCn1c(SC(C(=O)Nc2cc(C)ccc2C)c2ccccc2)nnc1-c1ccc(Cl)cc1 (stereo not given),0.2,4.4,-4.1,9.9*,-8.0,1.8,6.4
Cc1ccc2c(c1)-n1c(nc3cc(F)ccc3c1=O)C(Cc1ccccc1)NC2=O (stereo not given),.,.,.,-2.8,-2.3,.,.
CCN1CCN(c2ccc(NC(=O)COc3ccccc3Cl)cc2)CC1,0.0,1.5,-2.5,-3.0,3.4,.,.
O=[N+]([O-])c1ccc(NC2CCCC2)cc1,-0.2,1.7,2.9,1.3,8.4,.,.
CC1(Cc2ccccc2Cl)C(=O)Nc2ccc(OC(F)(F)F)cc21 (stereo not given),0.5,.,27.7,13.0*,13.4,20.9*,12.6*
CCc1cc(-c2n[nH]c(C)c2-c2ccccc2Cl)c(O)cc1OC,0.0,13.2*,-16.5,8.7*,16.8,32.3*,15.7*
CCO[C@@H]1OC(C(=O)NCc2ccccc2)=C[C@H](c2ccc(Br)cc2)[C@H]1CCCO,0.4,-5.8,12.7,3.5,12.1,.,.
COc1ccc(CCNc2oc(COc3ccc(Br)cc3)nc2C#N)cc1OC,-0.1,-2.2,18.7,10.4*,18.5,33.6*,18.9*
COc1ccc(-c2ccc(-c3noc(-c4ccc(OC)c(OC)c4)n3)c(OC)n2)cc1,.,.,.,-5.2,-12.9,.,.
C=CCN(CC=C)C(=S)NC(=O)/C=C/c1ccccc1,-0.1,-6.0,-5.6,-2.2,-0.1,.,.
COc1ccc(-n2c(C)c(C(C)=O)c(C(C)=O)c2C)cc1OC,0.1,-1.9,-2.6,-2.7,-14.3,.,.
CC(C)c1cccc(-c2csc(C(O)c3ccc(F)c(F)c3)n2)c1 (stereo not given),0.3,.,27.4,11.4*,16.1,23.8*,14.9*
COc1ccc2nc(NC(=S)N(C)C)sc2c1,0.7,24.0*,0.0,12.9*,6.2,-10.1,0.7
SMILES,aDG glyco up,GRIN3A LBD mod,FAS TE block,ADAM17 inh,ADAM10 inh,ADAM10 counter,ADAM17 confirm
O=C(c1c(Cl)nc2sccn12)N1CCN(c2cccc(Cl)c2)CC1,0.0,-0.1,6.2,9.1*,9.9,-8.2,-1.5
N#CC1=C(SCC(=O)c2ccc(Cl)cc2)NC2=C(C(=O)CCC2)C1c1ccco1 (stereo not given),-0.3,-8.7,6.9,2.3,2.0,.,.
CCCCS(=O)CC(CS(=O)CCCC)OC(=O)c1ccccc1 (stereo not given),0.0,-2.2,-11.1,-4.7,-4.8,.,.
O=C1CCc2cc(OCCCCc3nnnn3C3CCCCC3)ccc2N1,0.2,-0.5,0.7,-4.4,-3.1,.,.
Cc1cccc2cc3c(N)c(C(=O)N4CCc5ccccc54)sc3nc12,0.9,7.6,-24.9,-4.5,-23.3,.,.
O=C(CSc1nnc(-c2cccs2)n1Cc1ccco1)Nc1ccc(OCc2ccccc2)cc1,.,.,.,9.4*,16.8,23.2*,12.0*
COc1ccc(C)cc1NC(=O)CSc1nnc(COc2ccc(C)cc2)n1Cc1ccco1,0.4,-0.4,11.0,10.8*,18.9,25.9*,14.7*
CCCCN(CC)Cc1c(C)[nH]c2ccccc2c1=O,0.0,-1.4,-0.2,-2.0,-1.8,.,.
CC(C)C1C(=O)N(Cc2cn(CCC3OCCCO3)nn2)CCS(=O)(=O)N1Cc1ccc(-c2cccc(CO)c2)cc1 (stereo not given),0.1,.,-7.2,-0.5,-8.3,.,.
O=C(Cc1ccc(Nc2nc3ccc(Br)cc3[nH]2)cc1)NCCc1cccs1,0.7,8.3,-21.5,8.9*,7.0,13.8,9.5*
Cc1ccccc1NC(=O)c1cc(C(=O)c2cc(Cl)ccc2O)cn(-c2ccccc2C)c1=O,-0.5,13.6*,31.6,9.7*,15.1,5.0,7.9
OCCn1c(CSc2nnc(-c3ccco3)n2-c2ccccc2)nc2ccc(Cl)cc21,0.0,-2.0,-0.6,11.2*,-10.7,-16.4,-2.8
C=CCOC(=O)C1=C[C@@H](c2coc3ccccc3c2=O)C[C@@H](OCc2ccc(CO)cc2)O1,0.5,-0.2,3.1,14.5*,6.8,25.7*,10.1*
C=CCN1C(=O)C(CC(=O)O)SC1=Nc1ccc(N=Nc2ccccc2)cc1 (stereo not given),-0.4,1.7,-12.8,-0.8,12.7,.,.
